# Assay results as given in PubChem BioAssay (NCATS).
# Results filed as inconclusive are left out. A call without a number means that no potency is given here. A number with no mark means an inactive call. Calls of active or inactive are those of the source. Calls follow the shape of the dose curve; as a rule, active = well fitted curve in the direction sought with a large enough effect; inconclusive = small, poorly fitted or top-dose-only effect, or another doubt; inactive = no such curve, though single readings can be large; an effect the other way counts as inactive or inconclusive.
# Legend:
# [1] = biological target: ATP-dependent 6-phosphofructokinase (Trypanosoma brucei brucei) (UniProt O15648); experiment: qHTS Assay to Find Inhibitors of T. brucei phosphofructokinase: hit validation (AID 492961);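 also: luminescence reports ADP formed as PFK phosphorylates fructose-6-phosphate with ATP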
# Sequence of ATP-dependent 6-phosphofructokinase (Trypanosoma brucei brucei) (O15648 whole entry, looked up): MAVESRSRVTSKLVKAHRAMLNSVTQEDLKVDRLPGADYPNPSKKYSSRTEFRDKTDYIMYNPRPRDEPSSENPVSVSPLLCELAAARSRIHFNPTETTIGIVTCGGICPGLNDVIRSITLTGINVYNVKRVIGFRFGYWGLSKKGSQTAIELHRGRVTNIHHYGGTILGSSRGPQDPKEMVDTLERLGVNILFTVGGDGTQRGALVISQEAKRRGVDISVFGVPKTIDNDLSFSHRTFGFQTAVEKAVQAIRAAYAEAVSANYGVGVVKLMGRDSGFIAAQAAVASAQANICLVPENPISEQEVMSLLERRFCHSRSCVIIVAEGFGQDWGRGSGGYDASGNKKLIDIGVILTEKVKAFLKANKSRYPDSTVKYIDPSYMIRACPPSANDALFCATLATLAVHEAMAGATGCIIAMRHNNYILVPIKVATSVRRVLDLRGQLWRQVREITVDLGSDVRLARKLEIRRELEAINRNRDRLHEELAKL
# How it was run: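 Compounds titrated; %activity normalized to 0x and 1x enzyme controls, curve-fitted. Readout: ADP-Glo luminescence after 45 min room-temperature reaction of 1.25 nM PFK, 0.1 mM ATP, 0.5 mM F6P, pH 8.0.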
# [2] = qHTS profiling for inhibitors of Plasmodium falciparum proliferation (AID 504749); also: potency is read from the fitted curve at half-maximal effect; as to all read-outs here: nearly all actives have a fitted effect of over 60% in size; details: P. falciparum in erythrocytes, SYBR Green DNA, 72 h; for activity, negative = inhibition: at 28.7 µM (top of the series)
# How it was run: (§1)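 Each compound contacts P. falciparum-infected red blood cells for 72 h at 37 C; lysis buffer (Tris, EDTA, saponin, Triton X, SYBR Green I) is added and fluorescence measured next morning; values normalized to controls.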
# [3] = system: ATS189; experiment: as above; details: P. falciparum in erythrocytes, SYBR Green DNA, 72 h; series mostly up to 28.7 µM
# How it was run: as §1
# [4] = system: CP185; experiment: as above; details: P. falciparum in erythrocytes, SYBR Green DNA, 72 h; series mostly up to 28.7 µM
# How it was run: as §1
# [5] = system: CP211; experiment: as above; details: P. falciparum in erythrocytes, SYBR Green DNA, 72 h; series mostly up to 28.7 µM
# How it was run: as §1
# [6] = system: CP217; experiment: as above; details: P. falciparum in erythrocytes, SYBR Green DNA, 72 h; series mostly up to 28.7 µM
# How it was run: as §1
# [7] = system: CP238; experiment: as above; details: P. falciparum in erythrocytes, SYBR Green DNA, 72 h; series mostly up to 28.7 µM
# How it was run: as §1
# [8] = system: CP252; experiment: as above; details: P. falciparum in erythrocytes, SYBR Green DNA, 72 h; series mostly up to 28.7 µM
# How it was run: as §1
# [9] = system: CP262; experiment: as above; details: P. falciparum in erythrocytes, SYBR Green DNA, 72 h; series mostly up to 28.7 µM
# How it was run: as §1
# [10] = system: CP265; experiment: as above; details: P. falciparum in erythrocytes, SYBR Green DNA, 72 h; series mostly up to 28.7 µM
# How it was run: as §1
# [11] = system: CP269; experiment: as above; details: P. falciparum in erythrocytes, SYBR Green DNA, 72 h; series mostly up to 28.7 µM
# How it was run: as §1
# [12] = system: CP286; experiment: as above; details: P. falciparum in erythrocytes, SYBR Green DNA, 72 h; series mostly up to 28.7 µM
# How it was run: as §1
# [13] = system: CP329; experiment: as above; details: P. falciparum in erythrocytes, SYBR Green DNA, 72 h; series mostly up to 28.7 µM
# How it was run: as §1
# [14] = system: DFO2036; experiment: as above; details: P. falciparum in erythrocytes, SYBR Green DNA, 72 h; series mostly up to 28.7 µM
# How it was run: as §1
# [15] = system: FAB9; experiment: as above; details: P. falciparum in erythrocytes, SYBR Green DNA, 72 h; series mostly up to 28.7 µM
# How it was run: as §1
# [16] = system: N140; experiment: as above; details: P. falciparum in erythrocytes, SYBR Green DNA, 72 h; series mostly up to 28.7 µM
# How it was run: as §1
# [17] = system: TAB109; experiment: as above; details: P. falciparum in erythrocytes, SYBR Green DNA, 72 h; series mostly up to 28.7 µM
# How it was run: as §1
# [18] = system: AA1029; experiment: as above; details: P. falciparum in erythrocytes, SYBR Green DNA, 72 h; series mostly up to 28.7 µM
# How it was run: as §1
# [19] = system: AS120; experiment: as above; details: P. falciparum in erythrocytes, SYBR Green DNA, 72 h; series mostly up to 28.7 µM
# How it was run: as §1
# [20] = system: ECU; experiment: as above; details: P. falciparum in erythrocytes, SYBR Green DNA, 72 h; series mostly up to 28.7 µM
# How it was run: as §1
smiles,measurement,setting,value
CC1(C)O[C@@H]2C[C@H]3[C@@H]4CCC5=CC(=O)C=C[C@]5(C)[C@H]4C(O)C[C@]3(C)[C@]2(C(=O)CO)O1 (some centres undefined),Potency,[1],inactive
same,"activity, negative = inhibition",[2]; parasite line A,-12.4%
same,"activity, negative = inhibition",[2]; parasite line B,-28%
same,Potency,[3],inactive
same,Potency,[4],inactive
same,Potency,[5],inactive
same,Potency,[6],inactive
same,Potency,[7],inactive
same,Potency,[8],inactive
same,Potency,[9],inactive
same,Potency,[10],inactive
same,Potency,[11],inactive
same,Potency,[12],inactive
same,Potency,[13],inactive
same,Potency,[14],inactive
same,Potency,[15],inactive
same,Potency,[16],11.2 µM (active)
same,Potency,[17],inactive
Clc1ccc(CS[C@@H](Cn2ccnc2)c2ccc(Cl)cc2Cl)cc1,Potency,[1],inactive
same,Potency,[2]; parasite line A,3.16 µM (active)
same,Potency,[2]; parasite line B,2.24 µM (active)
same,Potency,[18],3.55 µM (active)
same,Potency,[19],1.26 µM (active)
same,Potency,[3],3.16 µM (active)
same,Potency,[4],3.98 µM (active)
same,Potency,[6],3.16 µM (active)
same,Potency,[8],3.98 µM (active)
same,Potency,[10],3.16 µM (active)
same,Potency,[11],6.42 µM (active)
same,Potency,[12],3.55 µM (active)
same,Potency,[14],3.16 µM (active)
same,Potency,[20],1.78 µM (active)
same,Potency,[16],1.41 µM (active)
same,Potency,[17],3.55 µM (active)
Cn1cc(C(=O)[C@@H]2CCc3[nH]cnc3C2)c2ccccc21,Potency,[1],inactive
same,"activity, negative = inhibition",[2]; parasite line A,5.71%
same,"activity, negative = inhibition",[2]; parasite line B,16.1%
same,Potency,[18],inactive
same,Potency,[19],inactive
same,Potency,[3],inactive
same,Potency,[4],inactive
same,Potency,[5],inactive
same,Potency,[6],inactive
same,Potency,[7],inactive
same,Potency,[8],inactive
same,Potency,[9],inactive
same,Potency,[10],inactive
same,Potency,[11],inactive
same,Potency,[12],inactive
same,Potency,[13],inactive
same,Potency,[14],inactive
same,Potency,[20],inactive
same,Potency,[15],inactive
same,Potency,[16],inactive
same,Potency,[17],inactive
COc1ccc(C(=O)/C(Br)=C/C(=O)O)cc1,Potency,[1],inactive
same,"activity, negative = inhibition",[2]; parasite line A,-21.1%
same,"activity, negative = inhibition",[2]; parasite line B,-8.61%
same,Potency,[18],inactive
same,Potency,[3],inactive
same,Potency,[4],inactive
same,Potency,[7],inactive
same,Potency,[8],inactive
same,Potency,[9],inactive
same,Potency,[10],inactive
same,Potency,[12],inactive
same,Potency,[13],inactive
same,Potency,[14],inactive
same,Potency,[15],inactive
same,Potency,[16],inactive
CC1=C(c2ccc(NN=C(C#N)C#N)cc2)NNC(=O)C1,Potency,[1],inactive
same,"activity, negative = inhibition",[2]; parasite line A,-7.66%
same,"activity, negative = inhibition",[2]; parasite line B,20.7%
same,Potency,[18],inactive
same,Potency,[19],inactive
same,Potency,[3],inactive
same,Potency,[4],inactive
same,Potency,[5],inactive
same,Potency,[6],inactive
same,Potency,[7],inactive
same,Potency,[8],inactive
same,Potency,[9],inactive
same,Potency,[10],inactive
same,Potency,[11],inactive
same,Potency,[12],inactive
same,Potency,[13],inactive
same,Potency,[14],inactive
same,Potency,[20],inactive
same,Potency,[15],inactive
same,Potency,[16],inactive
same,Potency,[17],inactive
C[C@H](CN1c2ccccc2Sc2cccnc21)N(C)C,Potency,[1],inactive
same,"activity, negative = inhibition",[2]; parasite line A,-16.9%
same,"activity, negative = inhibition",[2]; parasite line B,-1.99%
same,Potency,[18],7.94 µM (active)
same,Potency,[19],11.2 µM (active)
same,Potency,[3],5.01 µM (active)
same,Potency,[4],11.2 µM (active)
same,Potency,[7],10 µM (active)
same,Potency,[8],11.2 µM (active)
same,Potency,[9],inactive
same,Potency,[12],4.47 µM (active)
same,Potency,[14],11.2 µM (active)
same,Potency,[20],inactive
same,Potency,[15],inactive
same,Potency,[16],11.2 µM (active)
same,Potency,[17],7.08 µM (active)
CCCSS/C(CCO)=C(/C)N(C=O)Cc1cnc(C)nc1N,Potency,[1],inactive
same,"activity, negative = inhibition",[2]; parasite line A,-20.8%
same,"activity, negative = inhibition",[2]; parasite line B,-22.2%
same,Potency,[18],inactive
same,Potency,[19],inactive
same,Potency,[3],inactive
same,Potency,[4],inactive
same,Potency,[5],inactive
same,Potency,[6],inactive
same,Potency,[7],inactive
same,Potency,[8],inactive
same,Potency,[9],inactive
same,Potency,[10],inactive
same,Potency,[11],inactive
same,Potency,[12],inactive
same,Potency,[13],inactive
same,Potency,[14],inactive
same,Potency,[20],inactive
same,Potency,[15],inactive
same,Potency,[16],inactive
same,Potency,[17],inactive
C[N+]12CCCC[C@@H]1CCC(=C(c1cccs1)c1cccs1)C2 (some centres undefined),Potency,[1],inactive
same,Potency,[2]; parasite line A,10 µM (active)
same,Potency,[2]; parasite line B,12.6 µM (active)
same,Potency,[18],8.91 µM (active)
same,Potency,[19],10 µM (active)
same,Potency,[4],8.91 µM (active)
same,Potency,[5],13.5 µM (active)
same,Potency,[6],7.94 µM (active)
same,Potency,[9],inactive
same,Potency,[11],13.5 µM (active)
same,Potency,[12],6.31 µM (active)
same,Potency,[14],10 µM (active)
same,Potency,[20],1 µM (active)
same,Potency,[15],11.2 µM (active)
same,Potency,[16],12.6 µM (active)
same,Potency,[17],2.51 µM (active)
C[C@@H]1CC2C3CCC4=CC(=O)C=C[C@]4(C)[C@@]3(F)[C@@H](O)C[C@]2(C)[C@@]1(O)C(=O)COC(=O)c1cccc(S(=O)(=O)O)c1 (some centres undefined),Potency,[1],inactive
same,"activity, negative = inhibition",[2]; parasite line A,4.33%
same,"activity, negative = inhibition",[2]; parasite line B,-2.2%
same,Potency,[18],inactive
same,Potency,[19],inactive
same,Potency,[3],inactive
same,Potency,[4],inactive
same,Potency,[5],inactive
same,Potency,[6],inactive
same,Potency,[7],inactive
same,Potency,[8],inactive
same,Potency,[9],inactive
same,Potency,[10],inactive
same,Potency,[11],inactive
same,Potency,[12],inactive
same,Potency,[13],inactive
same,Potency,[14],inactive
same,Potency,[20],inactive
same,Potency,[15],inactive
same,Potency,[16],inactive
same,Potency,[17],inactive
Cc1c(C)c2c(c(C)c1O)CCC(C)(CCCC(C)CCCC(C)CCCC(C)C)O2 (centres undefined),Potency,[1],inactive
same,"activity, negative = inhibition",[2]; parasite line A,15.7%
same,"activity, negative = inhibition",[2]; parasite line B,8.58%
same,Potency,[18],inactive
same,Potency,[19],inactive
same,Potency,[3],inactive
same,Potency,[4],inactive
same,Potency,[5],inactive
same,Potency,[6],inactive
same,Potency,[7],inactive
same,Potency,[8],inactive
same,Potency,[9],inactive
same,Potency,[10],inactive
same,Potency,[11],inactive
same,Potency,[12],inactive
same,Potency,[13],inactive
same,Potency,[14],inactive
same,Potency,[20],inactive
same,Potency,[15],inactive
same,Potency,[16],inactive
same,Potency,[17],inactive
COc1ccc(S(=O)(=O)N2c3ccc(Cl)cc3[C@](O)(c3ccccc3Cl)[C@@H]2C(=O)N2CCC[C@H]2C(N)=O)cc1OC,Potency,[1],inactive
same,"activity, negative = inhibition",[2]; parasite line A,-28.5%
same,"activity, negative = inhibition",[2]; parasite line B,-6.86%
same,Potency,[3],inactive
same,Potency,[4],inactive
same,Potency,[5],inactive
same,Potency,[6],inactive
same,Potency,[7],inactive
same,Potency,[8],inactive
same,Potency,[9],inactive
same,Potency,[10],inactive
same,Potency,[11],inactive
same,Potency,[12],inactive
same,Potency,[13],inactive
same,Potency,[14],inactive
same,Potency,[15],inactive
same,Potency,[17],inactive
CNC1CCc2cc(OC)c(OC)c(OC)c2-c2ccc(OC)c(=O)cc21 (centres undefined),Potency,[1],inactive
same,"activity, negative = inhibition",[2]; parasite line A,-5.32%
same,"activity, negative = inhibition",[2]; parasite line B,0.292%
same,Potency,[18],inactive
same,Potency,[19],inactive
same,Potency,[3],inactive
same,Potency,[4],inactive
same,Potency,[5],inactive
same,Potency,[6],inactive
same,Potency,[7],inactive
same,Potency,[8],inactive
same,Potency,[9],inactive
same,Potency,[10],inactive
same,Potency,[11],inactive
same,Potency,[12],inactive
same,Potency,[13],inactive
same,Potency,[14],inactive
same,Potency,[20],inactive
same,Potency,[15],inactive
same,Potency,[16],inactive
same,Potency,[17],inactive
